# Source: PubChem (several laboratories)
# LANA DNA inh = inhibitors of KSHV C-LANA binding to DNA, primary screen, biochemical, fluorescence polarization, FAM-LBS DNA, MBP-C-LANA, single point; inhibition, % at 9 µM; AID 504423, 2011; actives 0.078% (n = 340,000); Kaposi's sarcoma herpesvirus LANA C-terminal domain (residues 932-1162) DNA binding;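 active = highest replicate inhibition at or above 60% at 9 µM, even if other replicates fall short; inactive = all replicates below 60% inhibition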
# RTF Ca sens inh = cardiac RTF calcium sensitivity inhibitors, primary screen, biochemical, IANBD-TnC fluorescence, EC70 calcium. IANBD-labeled cardiac RTF, Ca2+ fluorescence. actives 0.12% (n = 340,000). inhibition, % at 7.15 µM;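 active = inhibition above the mean inhibition of all tested compounds plus 3 SD, cut at about 17% in these data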;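 also: assay run at fixed EC70 calcium of 1.6 mM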
# Keap1-Nrf2 PPI = Keap1-Nrf2 protein-protein interaction inhibitors, primary screen, biochemical, fluorescence polarization, single point. Kelch-like ECH-associated protein 1 (Homo sapiens), Q14145. Keap1 Kelch-Nrf2 peptide fluorescence polarization, 1536-well. inhibition, % at 9.4 µM. actives 0.15% (n = 340,000). AID 504523, 2011; in the data active = inhibition above about 12%;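 also: human Keap1 Kelch domain with fluorescein labeled Nrf2 9mer peptide probe; higher means more block of Keap1 binding to Nrf2 peptide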
# Target sequence (Q14145 whole entry, looked up, the tested form may be a part): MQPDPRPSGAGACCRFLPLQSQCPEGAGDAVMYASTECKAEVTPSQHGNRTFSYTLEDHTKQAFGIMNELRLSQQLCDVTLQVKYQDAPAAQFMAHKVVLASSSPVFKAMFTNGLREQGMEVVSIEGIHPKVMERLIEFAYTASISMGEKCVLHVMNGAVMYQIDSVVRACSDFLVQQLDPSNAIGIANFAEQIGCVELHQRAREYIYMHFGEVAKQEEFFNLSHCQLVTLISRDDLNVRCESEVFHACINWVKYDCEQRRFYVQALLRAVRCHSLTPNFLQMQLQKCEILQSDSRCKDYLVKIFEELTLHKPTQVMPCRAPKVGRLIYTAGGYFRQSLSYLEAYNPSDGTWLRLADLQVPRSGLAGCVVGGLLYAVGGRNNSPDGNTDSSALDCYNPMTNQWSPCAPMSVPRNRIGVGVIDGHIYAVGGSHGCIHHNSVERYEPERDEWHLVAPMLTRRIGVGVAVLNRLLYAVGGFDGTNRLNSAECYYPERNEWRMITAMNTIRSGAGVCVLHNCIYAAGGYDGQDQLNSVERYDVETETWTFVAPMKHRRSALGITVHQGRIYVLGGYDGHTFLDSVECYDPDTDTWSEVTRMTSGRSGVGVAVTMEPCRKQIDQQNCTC
# RTF Ca sens act = cardiac RTF calcium sensitivity activators, primary screen, biochemical, IANBD-TnC fluorescence, EC20 calcium; Troponin I, cardiac muscle (Homo sapiens) + Troponin T, cardiac muscle (Homo sapiens) + …; IANBD-labeled TnC RTF fluorescence at EC20 calcium; 0% EC20 calcium, 100% full calcium; activation, % at 7.2 µM; actives 0.24% (n = 340,000); AID 493008, 2010;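 active = activation above the mean over all tested compounds plus 3 SD, cut at about 30% in these data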;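 also: rise in fluorescence read as greater calcium sensitivity of cardiac thin filaments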
# Keap1 TSA = Keap1 Kelch domain binders by thermal stabilisation, dose response, biophysical, thermal shift, RT-PCR instrument, cherry-pick | shares compounds with Keap1-Nrf2 PPI | delta Tm; stronger effect = higher value | max delta Tm, degrees C | actives 8% (n = 400); in the data active = max delta Tm above about 0.48 degrees C
# Dye-only ctr = Sypro Orange dye melt without protein, dose response, artefact control for Keap1-Nrf2 interaction inhibitor project, biochemical, thermal shift counterscreen, cherry-pick | shares compounds with Keap1-Nrf2 PPI | Sypro Orange dye-only thermal melt, no protein, delta Tm; top dose 26 µM | delta Tm, degrees C (no concentration beside the values) | 140 tested, under 10 active;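 active = at highest dose tested, delta Tm positive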
# A number is an active result; - = inactive; . = no result shown; + = active, no number. The list is not random: actives were taken first. Their share in the collection is about 0.5%.
SMILES,LANA DNA inh,RTF Ca sens inh,Keap1-Nrf2 PPI,RTF Ca sens act,Keap1 TSA,others
CCCN(CC(=O)Nc1ccc(F)c(F)c1F)C(=O)CN1C(=O)NC2(CCCCC2)C1=O,-,-,-,-,.,
COCCCn1c(=NC(=O)c2ccccc2)c(C#N)cc2c(=O)n3cccc(C)c3nc21,-,-,14.4,-,-,
CCOc1ccc(C(=O)NC(C(=O)N2CCC2)C(C)C)cc1 (stereo unspecified),-,-,-,-,.,
O=C(C1=NN(c2ccccc2)C2C(=O)N(c3ccccc3)C(=O)C12)c1ccccc1 (stereo unspecified),-,-,54,33,-,Dye-only ctr=-
CCC1OC2(C)OC(=N)C1(C#N)C(C#N)(C#N)C2c1ccccc1 (stereo unspecified),63.5,-,31.1,-,-,Dye-only ctr=-
COC(=O)C1=CO[C@@H](C)[C@H]2CN3CCc4c([nH]c5ccccc45)[C@@H]3C[C@H]12,-,-,-,-,.,
CCOc1ccc(C(=O)COC(=O)c2nn(CC)c(=O)c3ccccc23)cc1,-,-,21.4,-,-,
Cc1ccc(Cl)cc1N1CCN(C(=O)Cn2ncn3cccc3c2=O)CC1,-,-,-,-,.,
O=c1[nH]c2c(s1)C=Nc1ccccc1N2,-,-,38,78,-,Dye-only ctr=-
CCN(CC)CCN1C(=O)c2cccc3cc(N)cc(c23)C1=O,-,-,14,-,-,
Cc1cc(NC(=O)COC(=O)CCS(=O)(=O)c2cc(Cl)ccc2Cl)no1,-,-,-,-,.,
CCOCCCn1c(=NC(=O)c2cccs2)c(C#N)cc2c(=O)n3cccc(C)c3nc21,-,-,12.8,-,-,
COc1ccc(Cl)cc1NC(=O)C1CCCN(S(C)(=O)=O)C1 (stereo unspecified),-,-,-,-,.,
Oc1[nH]c2ccccc2c1N=Nc1ccccc1,-,-,20,-,-,
CCN1/C(=C/C=C/c2sc3ccccc3[n+]2CC)Sc2ccccc21,-,-,-,-,.,
CN1CC=C2C(C#N)=C(N)C(C#N)(C#N)[C@H](c3cccs3)[C@H]2C1,-,-,26,41,-,Dye-only ctr=-
O=c1oc2ccc3ccccc3c2cc1-c1nnc(-c2ccccc2)o1,-,-,-,-,.,
CC1=C(C(=O)OC2CCCCC2)C(c2ccc(F)cc2)NC(=O)N1 (stereo unspecified),-,-,-,-,.,
Cc1cccc(/C=C2\Oc3cc(OS(C)(=O)=O)ccc3C2=O)c1,-,-,-,-,.,
COc1ccc(C2N3CC4(C)CN2CC(C)(C3)C4O)cc1 (stereo unspecified),-,-,20.2,-,-,
O=C(CNS(=O)(=O)c1cccs1)NCc1ccc(F)cc1,-,-,-,-,.,
CC1Cc2cc(/C=C3/SC(N4CCC(C(N)=O)CC4)=NC3=O)ccc2O1 (stereo unspecified),-,.,21,.,-,
COc1cccc(CN(c2ccccc2C(=O)O)S(=O)(=O)c2ccc(C)cc2)c1,-,-,-,-,.,
Oc1[nH]c2ccccc2c1N=Nc1ccccc1F,-,-,21,282,-,
CCOC(=O)N/N=C/c1ccc(N(CC)CC)cc1O,-,-,-,-,.,
SMILES,LANA DNA inh,RTF Ca sens inh,Keap1-Nrf2 PPI,RTF Ca sens act,Keap1 TSA,others
COC(=O)c1ccc(OC(=O)CN2C(=O)c3ccccc3C2=O)cc1,-,-,57.0,-,-,
CC(C)(C)c1ccccc1NC(=O)NC1CCN(Cc2c(F)cccc2Cl)CC1,-,.,21,.,-,
O=C(c1cn(Cc2ccccc2)nc1-c1ccccc1)N1CCN(c2ccccn2)CC1,-,-,-,-,.,
O=c1oc(C2(O)CCCCC2)cc2ccc(-c3ccc4[nH]ccc4c3)cc12,-,-,-,-,.,
Cc1nc(Cl)c2c(n1)NC1=C(O2)C(=O)CCC1,-,-,27.6,47.1,-,Dye-only ctr=-
COc1ccc(C2N3CC4(C)CN2CC(C)(C3)C4O)cc1OC (stereo unspecified),-,-,-,-,.,
CCCc1cc(=O)oc2cc(OCC(=O)NCC(O)c3ccccc3)ccc12 (stereo unspecified),-,-,-,-,.,
CSc1ccccc1NC(=O)CN(C)C(=O)c1ccc(NC(=O)c2cccs2)cc1,-,-,-,-,.,
Cc1cc(NC(=O)CSc2nnc(-c3ccncc3)n2C)n(-c2ccccc2)n1,-,-,15,-,-,Dye-only ctr=-
O=c1[nH]c(/C=C/c2cccc3ccccc23)nc2ccccc12,-,-,17,-,-,Dye-only ctr=-
O=c1[nH]c2cc(C(F)(F)F)ccc2n1-c1cc(C(F)(F)F)ccc1O,-,-,15.2,-,-,
O=S(=O)([N-]c1nc2ccccc2nc1-[n+]1ccc(-c2ccncc2)cc1)c1ccccc1,-,-,17,51,-,Dye-only ctr=-
CN(CC(=O)Nc1ccccc1C(F)(F)F)C(=O)c1ccc2c(=O)n3c(nc2c1)CCC3,-,-,-,-,.,
CC(=O)Nc1cccc(C(=O)N2CCN(S(=O)(=O)c3ccc(C4CCCCC4)cc3)CC2)c1,-,-,-,-,.,
Cn1nc(C(=O)NNC(=O)Cc2ccc(S(=O)(=O)N3CCOCC3)s2)c2ccccc2c1=O,-,-,32.2,-,-,Dye-only ctr=-
O=C(NC1CCCC1)c1cc(-c2cccc(Cl)c2)on1,-,-,-,-,.,
Oc1ccc2nnc3c(Br)cnn3c2c1,67,-,37,84,-,
CCOC(=O)N1CC=C2C(C#N)=C(N)C(C#N)(C#N)[C@H](c3ccsc3)[C@H]2C1,-,-,-,-,.,
COc1cccc(C2=CC(c3cccs3)n3nnnc3N2)c1 (stereo unspecified),-,-,14.7,-,-,
Cc1cc(SCC(=O)c2cccc([N+](=O)[O-])c2)nc(=O)[nH]1,-,-,-,-,.,
CCCCCSc1nnc2c(n1)OC(C)N(C(C)=O)c1ccccc1-2 (stereo unspecified),-,-,13.4,-,-,
COc1ccc2noc3c2c1C(=O)c1ccccc1-3,129.7,-,106.1,+,-,Dye-only ctr=6.24
O=C1C=CC(=O)c2c(O)c(N3CCN(CCOCCO)CC3)c(Br)c(O)c21,-,-,24.8,-,-,
COC(=O)C1=COC(C)C2CN3CCc4c([nH]c5ccccc45)C3CC12 (stereo unspecified),-,-,15,35,-,
Cc1cc[n+](-c2[nH]c(=O)sc2/C=N/NC([S-])=Nc2ccccc2)cc1C,-,-,32.1,50.7,-,
